Data taken from PubChem BioAssay (NCATS).
Records with an inconclusive call do not appear. The source made the active and inactive calls. Unless noted, the call rests on the fitted dose curve; in most records, active means well fitted curve in the direction sought with a large enough effect; inconclusive means small, poorly fitted or top-dose-only effect, or another doubt; inactive means no such curve, though single readings can be large; an effect the other way counts as inactive or inconclusive.

Key:
[1] = Quantitative high throughput screen for delayed death inhibitors of the malarial parasite plastid, 48 hour incubation (AID 488752); further: on the % scale 0 is the no-effect control and ±100 the full control effect; nearly all actives have a fitted effect of over 65% in size
Procedure, shortened: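 Cultures: infected erythrocytes at final 2% hematocrit and 0.1% parasitemia in Albumax-supplemented RPMI. Parasites express integrated firefly luciferase. Incubation with compound lasts 48 h before luminescent detection of remaining reporter activity.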

[2] = biological target: Thioredoxin reductase 1, cytoplasmic (Rattus norvegicus) (UniProt O89049); test: qHTS Assay for Substrates of Mammalian Selenoprotein Thioredoxin Reductase 1 (TrxR1) (AID 488772);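 further: series mostly up to about 57 µM; 0% is about no effect; a drop in NADPH fluorescence below the no-compound background marks a TrxR1 substrate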
Procedure, shortened: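 In this dual-purpose format, potential substrates are identified from the first fluorescence read after selenite addition, not from the 8-minute delta. Rat enzyme is preincubated with NADPH and then with compound at ~22 deg C.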

[3] = biological target: Thioredoxin reductase 1, cytoplasmic (Rattus norvegicus) (UniProt O89049); test: qHTS Assay for Inhibitors of Mammalian Selenoprotein Thioredoxin Reductase 1 (TrxR1) (AID 488773); details: Potency: inhibition;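 further: drop in NADPH fluorescence over an 8 min run after selenite addition; series mostly up to about 57 µM; on the % scale 0 is the no-effect control and ±100 the full control effect; nearly all actives have a fitted effect of over 40% in size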
Procedure, shortened: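 Inhibition is scored from the loss of NADPH fluorescence between first and last reads of an 8-min kinetic run. Selenite (400 uM) was the substrate, added after 15 min compound preincubation at room temperature.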

[4] = biological target: Flap endonuclease 1 (Homo sapiens) (UniProt P39748); test: qHTS Validation Assay for the Inhibitors of Human Flap endonuclease 1 (FEN1) (AID 488816); further: on the % scale 0 is the no-effect control and ±100 the full control effect
Procedure, shortened: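 Steps: add FEN1 (10 nM reagent) or buffer only; pin compounds; hold 15 min at room temperature; start with substrate, 50 nM final; read at 0 and 15 min; correct, normalize and fit a four-parameter Hill curve.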

[5] = biological target: M-phase phosphoprotein 8 (Homo sapiens) (UniProt Q99549); test: qHTS Validation Assay for Inhibitors for MPP8 Chromodomain Interactions with Methylated Histone Tails (AID 488949);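 further: AlphaScreen signal from MPP8 chromodomain bound to biotinylated H3K9me3 peptide; top concentration of the series differs between compounds; on the % scale 0 is the no-effect control and ±100 the full control effect; nearly all actives have a fitted effect of over 55% in size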
Procedure, shortened: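 MPP8 (50 nM) was preincubated with biotinylated H3(1-18)K9me3 peptide (50 nM) in PBS pH 7.4, 0.01% Tween-20 for 30 min at room temperature, then with compounds for 30 min; binding was detected by AlphaScreen.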

[6] = biological target: Chromobox protein homolog 1 (Homo sapiens) (UniProt P83916); test: qHTS Validation Assay for Inhibitors of HP1-beta Chromodomain Interactions with Methylated Histone Tails (AID 488953);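 further: loss of AlphaScreen luminescence from HP1-beta binding biotinylated H3K9me3 peptide; series mostly up to about 110 µM; on the % scale 0 is the no-effect control and ±100 the full control effect; nearly all actives have a fitted effect of over 50% in size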
Procedure, shortened: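 Compounds pinned into a preassembled complex of HP1-beta and trimethyl-K9 histone H3(1-18) biotin peptide (50 nM each; PBS pH 7.4, 0.01% Tween-20). After 30 min, bead-based AlphaScreen detection followed.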

[7] = biological target: Methanococcus maripaludis chaperonin (MmCpn) (UniProt Q6LX38); test: High-Throughput Screening for Modulators of Cytosolic Chaperonin Activity: MmCpn Primary Screen (AID 488978);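 further: 50 nM MmCpn enzyme hydrolysing 30 µM ATP at 37 °C; 0% is about no effect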
Procedure, shortened: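 MmCpn (50 nM final) was preincubated with compound 5 min at RT, then 30 uM ATP (final) was added and the reaction ran 10 min at 37C. ADP produced was detected by Transcreener HTRF (ex 320 nm; em 590/665 nm).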

[8] = biological target: Thyrotropin receptor (Homo sapiens) (UniProt P16473); test: qHTS Assay for Antagonists of the Thyroid Stimulating Hormone Receptor (AID 488980); further: series mostly up to about 58 µM; 0% is about no effect
Procedure, shortened: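 HEK293 cells transfected with human TSHR, suspended in HEPES-buffered HBSS with 70 uM RO 20-1724, were treated with compounds plus TSH at EC80 (4 nM final). cAMP was measured by competitive HTRF (cryptate anti-cAMP antibody, cAMP-d2 acceptor).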

[9] = biological target: D(1A) dopamine receptor (Homo sapiens) (UniProt P21728); test: HTS Assay for Allosteric Agonists of the Human D1 Dopamine Receptor: Primary Screen for Agonists (AID 488981); further: 0% is about no effect
Procedure, shortened: (§1)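 Tetracycline-induced HEK293 T-REx cells force-coupled to calcium signalling were incubated overnight at 30 C and dye-loaded at room temperature. Calcium flux over 180 s after compound addition flagged agonists; a further 180 s read after EC20 dopamine flagged potentiators.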

[10] = biological target: D(1A) dopamine receptor (Homo sapiens) (UniProt P21728); test: HTS Assay for Allosteric Agonists of the Human D1 Dopamine Receptor: Primary Screen for Potentiators (AID 488982); further: 0% is about no effect
Procedure, shortened: as §1

[11] = biological target: D(1A) dopamine receptor (Homo sapiens) (UniProt P21728); test: HTS Assay for Allosteric Agonists of the Human D1 Dopamine Receptor: Primary Screen for Antagonists (AID 488983);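 further: calcium flux response to an EC80 dopamine challenge measured with no-wash dye; on the % scale 0 is the no-effect control and ±100 the full control effect; nearly all actives have a fitted effect of over 65% in size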
Procedure, shortened: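 In this primary screen, compounds are applied to calcium-dye-loaded HEK293 T-REx cells with force-coupled D1 expression induced overnight at 30 C. An EC80 of dopamine follows the 180 s compound phase, and calcium is monitored for a further 180 s.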

[12] = Validation screen for small molecules that induce genotoxicity in human embryonic kidney (HEK293T) cells expressing luciferase-tagged ELG1 (AID 493106); further: 0% is about no effect
Procedure, shortened: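 In this validation screen, increased ELG1-luciferase signal flags compounds causing genetic stress. HEK293T reporter cells are treated 16 hr (37 °C, 5% CO2), developed with ONE-Glo for 30 min at room temperature, and imaged on a CCD-based reader.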

[13] = biological target: Thyrotropin-releasing hormone receptor (Homo sapiens) (UniProt P34981); test: qHTS for Small Molecule Agonists and Allosteric Enhancers of Human TRH Receptor: Validation Screen for Agonists (AID 493127;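 active means calcium activation more than 3 SD above the typical response in the agonist read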;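 further: intracellular calcium rise by fluo-8 fluorescence before TRH EC20 addition; 0% is about no effect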); details: TRH receptor agonist cell assay; at 2 µM; stronger effect = higher value
Procedure, shortened: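 Kinetic fluorescence assay of agonist-induced calcium release: overnight-plated TRHR cells, room-temperature fluo-8 loading, baseline then compound addition with per-second reads.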

[14] = Nrf2 qHTS screen for inhibitors: Validation (AID 493153; active means well fitted inhibition curve with a large enough effect in the main read-out, with a control signal flat, not every such curve was filed as active); details: viability change: measured here: cytotoxicity max response
Procedure, shortened: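 In this counterscreened reporter format, each well gives two signals: CellTiter-Fluor fluorescence for cytotoxicity and ARE-luciferase luminescence for Nrf2 function. A549 ARE_Fluc cells in 5% FBS OPTI-MEM were exposed to compound titrations for 18-24 h.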

[15] = biological target: Galactokinase (Homo sapiens) (UniProt P51570); test: qHTS Validation Assay for Inhibitors of Human Galactokinase (GALK) (AID 493189); further: 0% is about no effect
Procedure, shortened: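 GALK (5 nM) with 35 uM ATP and 100 uM galactose in HEPES pH8.0, MgCl2, NaCl, DTT, BSA; 1 h at room temperature. Residual ATP read by Kinase-Glo Plus luminescence after 10 min.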

[16] = Validation screen for small molecules that induce DNA re-replication in SW480 colon adenocarcinoma cells (AID 504364); further: 0% is about no effect
Procedure, shortened: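 Hoechst-stained SW480 nuclei, imaged at 405 nm excitation after 48 hr compound exposure, were counted for elevated DNA content as the re-replication signal.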

[17] = biological target: Peptidyl-prolyl cis-trans isomerase NIMA-interacting 1 (Homo sapiens) (UniProt Q13526); test: qHTS Validation Assay to Find Inhibitors of Pin1 (AID 504536; active means well fitted inhibition curve with a large enough effect in the polarisation, with a control signal flat, not every such curve was filed as active; the % refers to the polarisation;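 further: 0% = full Pin1 enzyme wells and -100% = no-enzyme wells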)
Procedure, shortened: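 Fluorescence polarization competition: compounds (titration) displace HiFluor-488-labeled Pin1-1b peptide from Pin1 (0.3 uM final) in pH 7.5 HEPES buffer with DTT, 10 min at room temperature; %Activity normalized to no-enzyme wells, curves fitted.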

Sequence of D(1A) dopamine receptor (Homo sapiens) (P21728 whole entry, looked up): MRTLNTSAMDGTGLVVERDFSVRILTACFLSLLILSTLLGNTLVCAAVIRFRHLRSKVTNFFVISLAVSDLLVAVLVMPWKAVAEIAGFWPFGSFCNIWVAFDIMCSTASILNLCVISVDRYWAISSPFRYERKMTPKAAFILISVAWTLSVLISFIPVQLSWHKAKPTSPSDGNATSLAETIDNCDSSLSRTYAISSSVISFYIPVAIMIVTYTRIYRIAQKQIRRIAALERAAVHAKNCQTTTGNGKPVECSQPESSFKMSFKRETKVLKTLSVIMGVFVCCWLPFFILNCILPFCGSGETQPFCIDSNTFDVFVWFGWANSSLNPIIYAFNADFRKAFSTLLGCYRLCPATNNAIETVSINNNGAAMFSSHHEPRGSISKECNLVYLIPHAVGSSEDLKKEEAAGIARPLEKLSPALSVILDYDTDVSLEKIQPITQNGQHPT
Sequence of Thioredoxin reductase 1, cytoplasmic (Rattus norvegicus) (O89049 whole entry, looked up): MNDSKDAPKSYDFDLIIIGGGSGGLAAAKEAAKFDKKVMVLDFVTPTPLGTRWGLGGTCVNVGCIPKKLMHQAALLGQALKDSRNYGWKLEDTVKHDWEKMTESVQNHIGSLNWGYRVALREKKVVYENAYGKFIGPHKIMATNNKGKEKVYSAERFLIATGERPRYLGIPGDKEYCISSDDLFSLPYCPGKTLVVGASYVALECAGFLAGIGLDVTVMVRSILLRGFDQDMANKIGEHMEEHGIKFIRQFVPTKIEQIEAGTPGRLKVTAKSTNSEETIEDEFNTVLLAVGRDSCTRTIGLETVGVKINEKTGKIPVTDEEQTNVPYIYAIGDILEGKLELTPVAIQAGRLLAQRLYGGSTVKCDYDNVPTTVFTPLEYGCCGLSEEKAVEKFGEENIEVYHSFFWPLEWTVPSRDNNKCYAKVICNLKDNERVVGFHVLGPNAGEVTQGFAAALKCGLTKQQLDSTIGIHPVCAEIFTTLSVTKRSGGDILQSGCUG
Sequence of M-phase phosphoprotein 8 (Homo sapiens) (Q99549 whole entry, looked up): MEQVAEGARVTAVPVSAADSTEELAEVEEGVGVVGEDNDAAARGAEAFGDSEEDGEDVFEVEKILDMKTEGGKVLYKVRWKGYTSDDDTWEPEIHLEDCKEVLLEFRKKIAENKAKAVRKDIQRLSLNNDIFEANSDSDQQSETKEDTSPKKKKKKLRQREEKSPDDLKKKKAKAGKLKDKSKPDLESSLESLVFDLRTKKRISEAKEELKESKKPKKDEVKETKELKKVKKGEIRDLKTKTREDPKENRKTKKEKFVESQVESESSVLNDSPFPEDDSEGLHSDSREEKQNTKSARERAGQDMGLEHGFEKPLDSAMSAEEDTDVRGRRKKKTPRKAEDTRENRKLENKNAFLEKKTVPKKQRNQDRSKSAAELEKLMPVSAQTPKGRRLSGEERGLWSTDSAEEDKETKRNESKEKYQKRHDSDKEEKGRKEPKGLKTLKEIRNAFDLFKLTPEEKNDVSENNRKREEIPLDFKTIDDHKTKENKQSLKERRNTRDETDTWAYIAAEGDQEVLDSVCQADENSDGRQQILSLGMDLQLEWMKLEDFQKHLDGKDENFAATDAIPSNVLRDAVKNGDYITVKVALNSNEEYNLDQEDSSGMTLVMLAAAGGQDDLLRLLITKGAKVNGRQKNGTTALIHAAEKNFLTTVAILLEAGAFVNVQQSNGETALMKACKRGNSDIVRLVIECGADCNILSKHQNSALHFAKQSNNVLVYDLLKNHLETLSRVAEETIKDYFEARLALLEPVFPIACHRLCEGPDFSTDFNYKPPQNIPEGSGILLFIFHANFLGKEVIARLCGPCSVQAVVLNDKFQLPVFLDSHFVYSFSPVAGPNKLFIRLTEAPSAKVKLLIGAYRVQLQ
Sequence of Peptidyl-prolyl cis-trans isomerase NIMA-interacting 1 (Homo sapiens) (Q13526 whole entry, looked up): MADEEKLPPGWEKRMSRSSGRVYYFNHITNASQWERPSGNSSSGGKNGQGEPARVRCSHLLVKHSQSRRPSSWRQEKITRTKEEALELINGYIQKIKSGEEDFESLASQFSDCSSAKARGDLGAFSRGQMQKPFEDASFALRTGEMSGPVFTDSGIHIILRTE
Sequence of Thyrotropin receptor (Homo sapiens) (P16473 whole entry, looked up): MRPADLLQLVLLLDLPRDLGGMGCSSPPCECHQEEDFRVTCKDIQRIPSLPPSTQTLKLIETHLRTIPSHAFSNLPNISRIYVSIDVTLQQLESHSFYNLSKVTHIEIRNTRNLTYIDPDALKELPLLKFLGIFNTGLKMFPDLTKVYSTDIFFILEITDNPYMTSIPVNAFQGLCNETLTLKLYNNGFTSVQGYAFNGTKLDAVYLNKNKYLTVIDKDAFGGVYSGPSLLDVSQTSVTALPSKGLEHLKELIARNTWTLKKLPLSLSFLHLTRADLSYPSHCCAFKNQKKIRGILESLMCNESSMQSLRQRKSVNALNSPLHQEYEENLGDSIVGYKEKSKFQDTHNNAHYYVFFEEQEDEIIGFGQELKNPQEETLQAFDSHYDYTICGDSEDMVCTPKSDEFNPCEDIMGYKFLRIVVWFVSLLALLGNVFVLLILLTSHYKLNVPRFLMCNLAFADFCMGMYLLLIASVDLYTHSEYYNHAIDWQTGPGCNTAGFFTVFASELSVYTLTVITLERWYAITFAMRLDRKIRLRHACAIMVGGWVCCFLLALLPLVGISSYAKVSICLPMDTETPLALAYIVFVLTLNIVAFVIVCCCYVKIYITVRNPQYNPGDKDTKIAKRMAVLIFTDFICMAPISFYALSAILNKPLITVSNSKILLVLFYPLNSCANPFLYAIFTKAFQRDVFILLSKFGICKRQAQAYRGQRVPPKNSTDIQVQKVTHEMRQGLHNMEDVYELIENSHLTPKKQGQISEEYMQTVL
Sequence of Galactokinase (Homo sapiens) (P51570 whole entry, looked up): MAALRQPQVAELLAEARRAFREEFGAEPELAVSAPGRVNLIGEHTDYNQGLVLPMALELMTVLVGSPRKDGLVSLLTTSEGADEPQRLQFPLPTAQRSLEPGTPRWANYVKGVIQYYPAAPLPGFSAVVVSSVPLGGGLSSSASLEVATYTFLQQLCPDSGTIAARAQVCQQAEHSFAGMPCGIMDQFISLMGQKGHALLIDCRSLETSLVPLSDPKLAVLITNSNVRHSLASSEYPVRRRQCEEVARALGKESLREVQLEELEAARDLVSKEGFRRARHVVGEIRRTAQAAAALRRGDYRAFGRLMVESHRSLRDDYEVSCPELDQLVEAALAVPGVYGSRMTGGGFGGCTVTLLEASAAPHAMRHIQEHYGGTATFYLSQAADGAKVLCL
Sequence of Flap endonuclease 1 (Homo sapiens) (P39748 whole entry, looked up): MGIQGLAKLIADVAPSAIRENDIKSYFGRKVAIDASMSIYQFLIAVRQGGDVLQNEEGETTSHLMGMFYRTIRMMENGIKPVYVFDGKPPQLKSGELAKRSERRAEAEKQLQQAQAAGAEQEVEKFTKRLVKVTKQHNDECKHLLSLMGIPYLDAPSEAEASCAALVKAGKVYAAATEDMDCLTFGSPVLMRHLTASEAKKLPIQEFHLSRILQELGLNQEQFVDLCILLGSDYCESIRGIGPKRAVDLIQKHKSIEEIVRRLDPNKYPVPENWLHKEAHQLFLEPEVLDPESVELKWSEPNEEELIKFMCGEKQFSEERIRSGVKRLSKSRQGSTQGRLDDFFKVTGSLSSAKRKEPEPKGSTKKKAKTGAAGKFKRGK
Sequence of Methanococcus maripaludis chaperonin (MmCpn) (Q6LX38 1-543): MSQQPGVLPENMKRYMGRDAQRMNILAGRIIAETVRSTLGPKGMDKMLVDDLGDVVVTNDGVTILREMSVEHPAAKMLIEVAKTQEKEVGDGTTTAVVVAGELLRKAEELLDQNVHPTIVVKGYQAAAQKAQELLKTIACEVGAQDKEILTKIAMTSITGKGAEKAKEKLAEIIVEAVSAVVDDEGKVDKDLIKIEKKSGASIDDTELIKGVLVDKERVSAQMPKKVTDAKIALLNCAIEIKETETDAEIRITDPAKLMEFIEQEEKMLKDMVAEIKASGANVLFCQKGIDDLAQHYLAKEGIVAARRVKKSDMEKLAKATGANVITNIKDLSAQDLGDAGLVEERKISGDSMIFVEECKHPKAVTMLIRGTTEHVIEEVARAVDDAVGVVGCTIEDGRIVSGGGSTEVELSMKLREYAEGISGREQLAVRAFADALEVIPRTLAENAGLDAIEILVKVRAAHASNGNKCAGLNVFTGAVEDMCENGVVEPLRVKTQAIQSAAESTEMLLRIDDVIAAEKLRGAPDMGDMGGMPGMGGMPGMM
Sequence of Thyrotropin-releasing hormone receptor (Homo sapiens) (P34981 whole entry, looked up): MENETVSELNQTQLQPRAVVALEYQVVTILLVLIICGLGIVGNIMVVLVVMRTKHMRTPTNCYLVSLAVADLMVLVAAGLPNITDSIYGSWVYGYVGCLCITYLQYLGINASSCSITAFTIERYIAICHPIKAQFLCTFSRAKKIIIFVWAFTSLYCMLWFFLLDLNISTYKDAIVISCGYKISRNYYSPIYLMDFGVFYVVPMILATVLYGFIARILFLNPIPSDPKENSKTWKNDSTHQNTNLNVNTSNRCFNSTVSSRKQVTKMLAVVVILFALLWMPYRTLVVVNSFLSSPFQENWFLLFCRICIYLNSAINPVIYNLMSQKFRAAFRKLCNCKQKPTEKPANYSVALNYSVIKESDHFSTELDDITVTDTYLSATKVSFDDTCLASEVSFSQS
Sequence of Chromobox protein homolog 1 (Homo sapiens) (P83916 whole entry, looked up): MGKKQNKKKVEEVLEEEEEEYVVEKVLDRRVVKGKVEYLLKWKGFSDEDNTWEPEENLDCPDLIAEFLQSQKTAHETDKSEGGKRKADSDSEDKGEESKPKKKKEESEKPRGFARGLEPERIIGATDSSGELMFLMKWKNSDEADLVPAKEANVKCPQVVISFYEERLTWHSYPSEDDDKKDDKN

C1CCC(N=C(NC23CC4CC(CC(C4)C2)C3)N2CCOCC2)CC1
inactive: Potency [1] | outcome [2] | Potency [3] | Potency [4] | Potency [5] | Potency [6] | outcome [7] | outcome [8] | outcome [9] | outcome [10] | outcome [11] | Potency [12] | activation [13] 1.31% | outcome [14] | outcome [15] | outcome [16] | Potency [17]
4.19%: viability change [14]
